We go through 110 compounds from PubChem BioAssay AID743282 (The Scripps Research Institute Molecular Screening Center, 2014).

Screen size: about 2,000 compounds; about 170 (8.5%) were called active. Not all results are given here. A number with no mark means an inactive call.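 Rule for the calls: active = average inhibition above the solvent-only control mean plus 3 SD (cut at about 6% in these data); inactive = the rest.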

The assay is described as follows: BODIPY product fluorescence quenching artefacts – biochemical, QFRET, 535nm, artefact control for HGIII-sPLA2 inhibitor project, confirmation (AID 743282).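 Note: 0% = DMSO with substrate plus product and 100% = DMSO with substrate alone.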 Particulars: BODIPY FL product fluorescence interference, at 12.2 µM, active compounds read high.
Broadly, the inhibition is the relative decrease from the control value, in per cent. Regarding `Cc1cc(NCCc2c[nH]c3ccccc23)ccc1Oc1cccnc1`, the inhibition is -3%.
Regarding `Nc1[nH]c(C(=O)c2ccccc2)c(-c2ccc(Br)cc2)c1C(=O)NC1CC1`, the inhibition is -0.53%.
Take `NC(c1csc(NC(=O)Nc2ccccc2Oc2ccccc2)n1)c1ccccc1Cl` (stereo not given): the inhibition was 4.15%.
With `O=C(NC(=S)Nc1ncccn1)c1ccccc1Br` the figure was -4.76%; with `CCOc1ccc(/C=N/NC(N)=S)cc1`, -2.77%; with `CC(NC(=O)COC(=O)Cn1cc(C(F)(F)F)ccc1=O)c1ccccc1` (stereo not given), -1.38%.
As to `CC(C)=CCCC1(C)C=Cc2c(ccc3c2[nH]c2cc(O)c(C)cc23)O1` (stereo not given), the inhibition is 8.94% (active).
To `CC(C)c1cc(C(=O)N/N=C/c2ccoc2)c(O)c(C(C)C)c1` belongs 4.05%; to `Cc1cc(-c2n[nH]c(=S)n2-c2ccc(C)c(C)c2)no1`, 2.66%.
As for `COCCn1c(SCC(=O)Nc2cc(OC)ccc2OC)nc2c(c1=O)SC(C)C2` (stereo not given), the inhibition is -17.4%.
Turning to `C#CCCCc1nc2ccccc2c(=O)n1N`, the inhibition is -6.82%.
With `Oc1ccc2ccccc2c1N=Nc1nccs1`, the inhibition is 18.1% (active).
As to `CCCCOc1ccc(CSC(=N)N)cc1[N+](=O)[O-]`, the inhibition was -15.6%.
For `Cc1ccc(C2CC(c3cccc(C)c3)n3nc(N)nc3N2)cc1` (stereo not given), the inhibition is -10.8%.
For `COC(=O)C(C)n1cnc2c(nnn2-c2ccc(F)cc2)c1=O` (stereo not given), the inhibition was -6.41%.
Regarding `C/C(=N\Nc1ccc(Cl)nn1)c1ccccc1O`, the inhibition was 1.8%.
On to `CC[C@]1(O)C[C@@H]2CN(CCc3c([nH]c4ccccc34)[C@@](C(=O)OC)(c3cc4c(cc3OC)N(C)[C@H]3[C@@](O)(C(=O)OC)[C@H](OC(C)=O)[C@]5(CC)C=CCN6CC[C@]43[C@@H]65)C2)C1`, for which the inhibition was -25%.
On to `CCN(Cc1ccccc1)C(=O)CN1C(=S)NC(C)(C)CC1C` (stereo not given), for which the inhibition was -7.34%.
`O=C(NNc1ccccn1)c1ccc(Cl)nc1`: the inhibition is 34% (active).
Regarding `O=C(COc1ccc(S(=O)(=O)NCc2ccccc2)cc1)N1CCOCC1`, the inhibition was -4.58%.
As for `Cc1ccccc1NC(=O)C1CCN(c2ncccn2)CC1`, the inhibition is -0.85%.
To `Cc1cccc(N2CCN(c3ccc(NC(=O)/C=C\C(=O)O)cc3)CC2)c1` belongs 3.01%; to `C/C(=N\NC(=O)CSc1nc2ccccc2c(=O)n1-c1ccccc1C)c1cccs1`, -14.6%; to `Nc1ccc(Nc2ccccc2)cc1`, 1.54%.
As for `CCNC(=S)Nc1ccc(OC(F)(F)F)cc1`, the inhibition was 0.41%.
Take `c1ccc(C2=Nc3cccc4cccc(c34)N2)cc1`: the inhibition is 11.4% (active).
Consider `CC(=O)Oc1ccc2c(c1)C(=O)c1ccccc1C2=O`, for which the inhibition is -2.62%.
For the compound `O=C(N/N=C/c1cc(Cl)cc([N+](=O)[O-])c1O)C(O)(c1ccccc1)c1ccccc1`, the inhibition is 5.59%.
Consider `CC(=O)NC(c1cccs1)c1cc(Br)c2cccnc2c1O` (stereo not given), for which the inhibition is 1.21%.
Consider `Cc1cc(-n2nc(C)cc2C)n2ncc(-c3ccccc3)c2n1`, for which the inhibition is -10.6%.
Regarding `CC1=CC(C)(C)NC(=S)N1c1ccccc1`, the inhibition is -3.33%.
Turning to `COc1ccc(C(N)c2csc(NC(=O)Nc3cccc(C(F)(F)F)c3)n2)cc1` (stereo not given), the inhibition was 5.13%.
For `CCc1cc(-c2n[nH]c(=S)n2CC(C)C)cs1`, the inhibition was -0.76%.
To `CC(=O)/C(=N\Nc1ccc(Cl)cc1Cl)Sc1cccc2cccnc12` belongs -6.02%; to `CN(C)S(=O)(=O)c1cccc(NC(=S)N/N=C/C(=O)c2ccccc2)c1`, 5.77%; to `CC(C)c1ccc(Nc2nnc(SCC(=O)c3nnc(-c4ccccc4)o3)s2)cc1`, -8.04%.
`O=C(NN1C(=O)C2C3C=CC(C3)C2C1=O)c1ccco1` (stereo not given): the inhibition is -5.42%.
Take `COc1cc(NS(=O)(=O)c2ccc3ccccc3c2)c2ncccc2c1`: the inhibition is 5.89%.
Regarding `O=C(Nc1cccc(F)c1)c1cc(-c2ccco2)nc2ccccc12`, the inhibition was 4.81%.
As for `O=C(NNC(=S)NC1CC2CCC1C2)c1ccc(Cl)cc1` (stereo not given), the inhibition is 0.11%.
Regarding `Cc1c(NC(=S)NCc2ccc(F)cc2)cccc1[N+](=O)[O-]`, the inhibition was -0.65%.
As to `CN(C)c1ccc(NC(=O)NC2CCCCN(Cc3ccc(Cl)cc3)C2=O)cc1` (stereo not given), the inhibition is -5.22%.
In the case of `CCCCn1c(=S)[nH]c2ccccc2c1=O`, the inhibition was -2.71%.
For `Cc1ccc2sc(NNC(=O)c3ccc4c(c3)OCCO4)nc2c1C`, the inhibition is 3.21%.
As to `CC(C)CC(=O)NC(=S)NNC(=O)c1cccc([N+](=O)[O-])c1`, the inhibition was -0.46%.
Turning to `CCOc1ccc(Br)cc1CSC(=N)N`, the inhibition is -9.39%.
As for `COc1ccc(C(=O)NNC(=S)NC(=O)c2ccccc2)cc1`, the inhibition was -1.93%.
`C=CCn1c(C23CC4CC(CC(C4)C2)C3)n[nH]c1=S`: the inhibition was -2.58%.
Take `NC(Cc1ccccc1)c1csc(Nc2cc(Oc3ccccc3)ncn2)n1` (stereo not given): the inhibition was -10.4%.
For `Brc1ccccc1C1Nc2cccc3cccc(c23)N1`, the inhibition was 16.4% (active).
In the case of `N#CC1(Nc2ccc(-c3ccc(Cl)cc3)cc2)CCCC1`, the inhibition is 6.64% (active).
For the compound `COc1cccc(NC(C)=[N+](C)CCNS(=O)(=O)c2ccc(Cl)cc2)c1`, the inhibition is -14.7%.
As for `Nc1ccc2c(c1)C(O)c1ccc(Cl)cc1-2` (stereo not given), the inhibition is 7% (active).
For the compound `Cc1sc2nc(SCC(=O)c3ccc(O)c(O)c3)n(Cc3ccco3)c(=O)c2c1C`, the inhibition is 0.57%.
To `Cc1c(Cl)cccc1NC(=S)NCc1ccc2c(c1)OCO2` belongs 0.14%; to `COc1cc(OC)cc(C2=Cc3ccccc3C(CC(=O)c3ccco3)N2c2ccc(-c3cnc(OC)nc3)cc2)c1` (stereo not given), -14%; to `O=C(CSc1nc2ccccc2n1Cc1ccccc1)NNC(=S)Nc1ccccc1`, -3.82%.
Regarding `CC(C(=O)Nc1ccccc1-c1ccccc1)N1CCOCC1` (stereo not given), the inhibition was -7.3%.
To `CCc1cccc(CC)c1NC(=S)NCc1ccc2[nH]c(C)cc2c1` belongs -0.12%; to `COc1ccc(C(=O)Nc2sc(C)c(C)c2CN2CCOCC2)cc1`, -13.2%; to `NC[C@H](Cc1ccccc1)NCCc1cc(C(F)(F)F)cc(C(F)(F)F)c1`, -15.8%.
Take `COc1ccccc1OCCn1c(SCC(N)=O)nc2ccccc21`: the inhibition was -8.97%.
In the case of `Cc1ccc(C2Nc3ccccc3C(=O)N2CCN2CCNC2=O)cc1` (stereo not given), the inhibition is -4.79%.
To `CCOC12CC(C)(C)CC(C)(CC3=C1C(=O)CC(C)(C)C3)C2` (stereo not given) belongs -12.7%.
For `COc1ccc(C(=O)NC(=S)NNC(=O)c2c(-c3ccccc3)noc2C)cc1`, the inhibition was -3.7%.
Consider `Cc1ccc(NC(=S)NNC(=O)CSc2nnc(SCc3ccccc3Cl)s2)cc1`, for which the inhibition was 0.65%.
To `Cn1cc(Cl)c(C(=O)NNC(=S)Nc2cccc(Cl)c2)n1` belongs 0.3%; to `COc1ccc2c(c1)c(=Cc1ccc(N(C)C)cc1)c1cc(-c3ccccc3)[n+](C)n12`, -26.7%.
As for `Cc1[nH]c(N)nc(=S)c1CCCNc1ccccc1`, the inhibition is 0.28%.
As to `Cc1c(C(=O)N/N=C/c2ccccc2)[nH]c2c([N+](=O)[O-])cccc12`, the inhibition is -10.6%.
To `CC(C)(c1ccccc1)c1ccc(OCCN)cc1` belongs -22.1%; to `C/C(=N\NC(=S)Nc1ccc(C)cc1)c1cc2ccccc2o1`, -2.09%.
For the compound `CN(CC(=O)Nc1ccc(N2CCOCC2)cc1)CC(=O)Nc1ccccc1[N+](=O)[O-]`, the inhibition is -3.73%.
For the compound `COCCCNC(=O)CNC(=S)N(Cc1cc(OC)c(OC)c(OC)c1)C1CCCC1`, the inhibition is -10.5%.
Turning to `S=C(NNC(=S)NC1CC2CCC1C2)NC1CC2C=CC1C2` (stereo not given), the inhibition is 3.69%.
With `COc1ccccc1OCC(=O)OCn1c(SC)nnc(C)c1=O`, the inhibition was 0.95%.
Turning to `COc1ccc(NC(=O)C2C3C=CC(C3)C2C(=O)NCc2ccccn2)c(OC)c1` (stereo not given), the inhibition is -6.28%.
Take `NS(=O)(=O)c1ccc(CCNC(=O)NC2CCCCC2)cc1`: the inhibition was -4.36%.
With `CSC1=NN(c2ccccc2)CN(c2ccccc2)N1C` the figure was 4.75%; with `CCOc1ccc2[nH]c(=S)sc2c1`, -2.18%.
As to `N=C(N)SCc1cccc2ccccc12`, the inhibition is -8.26%.
Consider `O=C(NNC(=S)Nc1ccc(Br)cc1Cl)c1ccco1`, for which the inhibition was 3.75%.
Turning to `O=C(CCl)NNc1cccc(Cl)n1`, the inhibition was 113% (active).
Consider `O=C(NNC(=S)NC1CCCCC1)c1ccccc1Cl`, for which the inhibition was -4.68%.
With `CC(=O)c1nnn(-c2ccc(Cl)cc2C#N)c1C`, the inhibition is -6.79%.
For `O=C1C(=O)N(Cc2ccc(-c3ccsc3)cc2)c2ccc(OC(F)(F)F)cc21`, the inhibition was 4.49%.
As for `O=C(NNC(=S)Nc1ccc(F)cc1)[C@H]1C[C@@H]1c1ccccc1`, the inhibition is 1.83%.
In the case of `Cc1ccc(-c2csc(NNC(=O)c3ccccc3)n2)cc1`, the inhibition was 6.07% (active).
As for `Cc1cccc(NC(=S)NCCN(C2CCCCC2)C2CCCC2)c1`, the inhibition is -19.9%.
As for `CC(Oc1ccc2ccccc2c1)C(=O)NNC(=S)NC(=O)c1ccco1` (stereo not given), the inhibition was -3.72%.
On to `CSc1ccc(NC(=O)/C=C/C(=O)O)cc1`, for which the inhibition was -8.22%.
With `O=C(OC12CC3CC(CC(C3)C1)C2)c1ccc(NCc2cc(O)ccc2O)cc1`, the inhibition was 12.9% (active).
As for `C/C(=N/NC(=O)c1cc(Cl)ccc1O)C12CC3CC(CC(C3)C1)C2`, the inhibition was -3.29%.
With `Cn1c2c(c(=O)n(C)c1=O)C1c3ccccc3OCC1C(C)(C)O2` (stereo not given) the figure was -3.5%; with `C=CCNc1scc(-c2ccccc2)[n+]1CC=C`, -8.41%.
To `S=c1[nH]nc(-c2ccco2)n1/N=C/c1ccccc1` belongs -0.08%; to `COc1cc(/C=N/n2c(C)n[nH]c2=S)ccc1OCc1ccccc1`, -3.5%; to `CCCCCCCCCCOC(=O)C[N+](C)(C)CC1CCCCC1O` (stereo not given), -19.3%.
On to `Cc1cccc(-n2cnc(C(=O)NNC(=S)Nc3ccccc3)c2)n1`, for which the inhibition was -2.38%.
Regarding `Cc1ccc(S(=O)(=O)N2CCOCC2)cc1C(=O)NC(=S)N(Cc1ccccc1)C(C)C`, the inhibition is -1.68%.
Take `CCOC(=O)C1(Cc2cccc(OC)c2)CCCN(C(=O)CCSC)C1` (stereo not given): the inhibition was -20.8%.
For `CCOC(=O)NC(=O)/C(C#N)=C\c1ccccc1`, the inhibition was -4.97%.
Turning to `Cc1nnc(Sc2nc3c(c(=O)[nH]c(=O)n3C)n2Cc2ccccc2)s1`, the inhibition was -6.93%.
`CCN(CC(=O)NC1CCS(=O)(=O)C1)S(=O)(=O)c1ccccc1` (stereo not given): the inhibition is -0.3%.
As to `CC(C)(C)c1cc2cccnc2n1Cc1cccc(F)c1`, the inhibition is -9.11%.
For the compound `CCCCn1c(N)c(N(CCOC)C(=O)COc2c(C)cccc2C)c(=O)[nH]c1=O`, the inhibition is -7.38%.
Consider `Cc1cccc(C)c1NC(=O)CN1C(=O)C(C)Oc2ccccc21` (stereo not given), for which the inhibition was -4.96%.
Turning to `COc1ccnc(NC(=S)N2CCN(c3ncc(C(F)(F)F)cc3Cl)CC2)c1`, the inhibition is -6.49%.
On to `COc1ccc(Cl)cc1C(=O)NNC(=S)NC1CCCC1`, for which the inhibition was 3.94%.
Regarding `O=C(/C=C/c1c(Cl)cccc1Cl)NCc1ccccc1`, the inhibition is -0.31%.
